From PubChem BioAssay (NCATS)
Inconclusive results are not listed. Active and inactive are the calls of the source. Calls follow the shape of the dose curve; as a rule, active = well fitted inhibition curve with a large enough effect; inconclusive = small, poorly fitted or top-dose-only effect; inactive = flat fitted curve, though single readings scatter.

What follows are compounds tested on CP203 (assay: qHTS profiling for inhibitors of Plasmodium falciparum proliferation (AID 504749; also: nearly all actives have a fitted effect of over 60% in size;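 as to activity, negative = inhibition: 0% = DMSO vehicle and full inhibition = artemisinin control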)). Conditions: P. falciparum in erythrocytes, SYBR Green DNA, 72 h; series mostly up to 28.7 µM; activity, negative = inhibition: at the top concentration.
How it was run: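 Readout was DNA-dye fluorescence from lysed cultures, ex 485/em 535 nm. Parasitized red cells had grown 72 h with compound; data scaled between 0.29 uM artemisinin and DMSO wells and corrected using vehicle-only plates.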
Potency is read from the fitted curve at half-maximal effect.

activity, negative = inhibition, inactive:
CCCCCCCCCCCCCCCC(=O)OC[C@H](O)[C@H]1OC[C@@H](O)[C@@H]1O -2.18%
C[C@H]1OC(OC2C(O)[C@@H](O)C(OC3C(O)[C@@H](O)C(O)O[C@@H]3CO)O[C@@H]2CO)[C@H](O)C(O)C1N[C@H]1C=C(CO)[C@@H](O)[C@H](O)C1O (stereo not given in full) -3.55%
CCN(CC)CC(=O)Nc1c(C)cc(C)cc1C -4.11%
CC(=O)N[C@H]1[C@H](O[C@@H]2c3ccc(c(Cl)c3)Oc3cc4cc(c3O[C@@H]3O[C@H](CO)[C@@H](O)[C@H](O)C3C)Oc3ccc(cc3Cl)C[C@H]3NC(=O)[C@@H](N)c5ccc(O)c(c5)Oc5cc(O)cc(c5)[C@H](NC3=O)C(=O)N[C@H]4C(=O)N[C@H]3C(=O)N[C@@H]2C(=O)N[C@@H](C(=O)O)c2cc(O)cc(O[C@H]4O[C@H](CO)[C@@H](O)C(O)[C@@H]4O)c2-c2cc3ccc2O)O[C@H](CO)[C@@H](O)[C@@H]1O (stereo not given in full) 7% [at 12.8 µM]
NC(=O)c1ncn(C2OC(CO)C(O)C2O)c1N (stereo not given) 2.79%
CC1(Cn2ccnn2)[C@H](C(=O)O)N2C(=O)C[C@H]2S1(=O)=O (stereo not given in full) 4.9%
CN(C)CC/C=C1\c2ccccc2COc2ccc(CC(=O)O)cc21 -9.49%
CCCC(=O)O[C@]1(C(=O)COC(C)=O)CC[C@H]2C3C[C@H](F)C4=CC(=O)C=CC4(C)[C@@]3(F)[C@@H](O)CC21C (stereo not given in full) -11.6%
OCCN1CC(O)C(O)C(O)C1CO (stereo not given) -0.669%
CC(CCC(=O)O)C1CCC2C3C(=O)C[C@@H]4CC(=O)CC[C@@]4(C)C3CC(=O)[C@]12C (stereo not given in full) 3.56%
O=C(OC[C@@H]1O[C@@](O)(COC(=O)c2cccnc2)[C@H](OC(=O)c2cccnc2)[C@H]1OC(=O)c1cccnc1)c1cccnc1 -2.55%
O=[N+]([O-])O[C@H]1CO[C@H]2[C@@H]1OC[C@H]2O 2.56%
COc1cccc(OC)c1C(=O)NC1C(=O)N2C1SC(C)(C)C2C(=O)O (stereo not given) 1.67%
NC[C@@H]1O[C@H](OC2[C@@H](CO)O[C@@H](OC3[C@H](O)[C@H](N)C[C@H](N)[C@H]3OC3O[C@H](CO)[C@@H](O)[C@H](O)[C@@H]3N)[C@H]2O)C(N)[C@H](O)[C@@H]1O (stereo not given in full) -2.97%
Cc1ccc(S(=O)(=O)NC(=O)NC(C)Cc2ccccc2)cc1 (stereo not given) -11.2%
OCCOC[C@H]1O[C@H](OCCO)[C@H](OCCO)[C@@H](OCCO)[C@@H]1OCCO (tested in a mixture with another compound) 3.44%
C[S+](C)CC[C@H](N)C(=O)O 0.577%
CC[C@@H]1/C=C(\C)C[C@H](C)C[C@H](OC)[C@H]2O[C@@](O)(C(=O)C(=O)N3CCCC[C@H]3C(=O)O[C@H](/C(C)=C/[C@@H]3CC[C@H](Cl)[C@H](OC)C3)[C@H](C)[C@@H](O)CC1=O)[C@H](C)C[C@@H]2OC 6.96%
NC(=O)C1CC2(NC(=O)NC2=O)c2cc(F)ccc2O1 (stereo not given) 14.6%
CN1[C@@H]2CC[C@@H]1CC(OC(=O)[C@H](CO)c1ccccc1)C2 (stereo not given in full) 2.11%
CCCCCCCCCCCC(=O)OCC(O)C1OCC(O)C1O (stereo not given) 7.11%
C/C1=C2/[N-]C(C(CC(N)=O)[C@@]2(C)CCC(=O)NCC(C)OP(=O)([O-])O[C@H]2[C@@H](O)[C@@H](n3cnc4cc(C)c(C)cc43)O[C@@H]2CO)[C@]2(C)N=C(/C(C)=C3N=C(/C=C4N=C1C(CCC(N)=O)C\4(C)C)[C@@H](CCC(N)=O)[C@]\3(C)CC(N)=O)[C@@H](CCC(N)=O)[C@]2(C)CC(N)=O.CC(=O)O.[Co] (stereo not given in full) -3.37%
CC1(C)OC[C@@H]2O[C@@]3(C(=O)O)OC(C)(C)O[C@@H]3[C@@H]2O1 0.989%
Cc1ccccc1N1C(=O)c2cc(N)ccc2N/C1=C\F -0.691%
O=C1C(I)=CC(=C(c2cc(I)c(O)c(I)c2)c2ccccc2C(=O)O)C=C1I 1.9%
NC(=O)NC(CCC(=O)O)C(=O)O (stereo not given) -5.45%
CC(=O)OCC(=O)[C@@]1(O)CCC2C3C[C@H](C)C4=CC(=O)C=CC4(C)C3C(O)CC21C (stereo not given in full) 0.0459%
CC1(C)C2CC[C@]1(C)[C@@H](O)C2 -2%
OCC1O[C@H](Oc2ccc(O)cc2)C(O)C(O)C1O (stereo not given in full) -4.79%
Nc1nc(F)nc2c1ncn2[C@@H]1O[C@H](CO)[C@@H](O)[C@H]1O 1.57%
CC1OC(OC2CCC3(C)C(CCC4C3CC(O)C3(C)C(C5=CC(=O)OC5)CCC43O)C2)CC(O)C1OC1CC(O)C(OC2CC(O)C(OC3OC(CO)C(O)C(O)C3O)C(C)O2)C(C)O1 (stereo not given) -15.5%
CC1OC(OCC2OC(Oc3c(-c4ccc(OCCO)c(OCCO)c4)oc4cc(OCCO)cc(O)c4c3=O)C(O)C(O)C2O)[C@@H](O)C(O)C1O (stereo not given in full) -11.9%

Potency, active:
CCCCC(=O)OCC(=O)[C@]1(O)Cc2c(O)c3c(c(O)c2[C@H](OC2CC(NC(=O)C(F)(F)F)C(O)C(C)O2)C1)C(=O)c1c(OC)cccc1C3=O (stereo not given in full) 1690 nM
C[C@H]1[C@@H](OC(=O)CCC(=O)O)OC2OC3(C)CC[C@H]4[C@H](C)CC[C@@H]1[C@@]24OO3 (stereo not given in full) 5.4 nM
COc1cc2c(cc1O)CCN[C@@]21CS[C@H]2c3c(OC(C)=O)c(C)c4c(c3C(COC1=O)N1C2C2c3c(cc(C)c(OC)c3O)CC([C@@H]1O)N2C)OCO4 (stereo not given in full) 0.4 nM
C[n+]1c2cc(N)ccc2cc2ccc(N)cc21 1070 nM
CC[C@@]1(O)C[C@H](O[C@H]2C[C@@H](N(C)C)[C@@H](O[C@H]3C[C@@H](O)[C@@H](O[C@H]4CCC(=O)[C@@H](C)O4)[C@@H](C)O3)[C@@H](C)O2)c2c(cc3c(c2O)C(=O)c2c(O)cccc2C3=O)[C@H]1C(=O)OC 849 nM
CCC(C(=O)O)C1OC(C(C)C(O)C(C)C(=O)C(CC)C2OC3(C=CC(O)C4(CCC(C)(C5CCC(O)(CC)C(C)O5)O4)O3)C(C)CC2C)C(C)CC1C (stereo not given) 37.9 nM
COC1CC2CCC(C)[C@](O)(O2)C(=O)C(=O)N2CCCCC2C(=O)OC(C(C)CC2CCC(O)C(OC)C2)CC(=O)C(C)/C=C(/C)C(O)C(OC)C(=O)C(C)CC(C)C=CC=C/C=C\1C (stereo not given in full) 1690 nM
CN[C@H](C)CCC=C(C)C 601 nM
